Results filed as inconclusive are left out. Values without a mark were called inactive. Calls of active or inactive are those of the source. Calls come from the whole dose curve; as a rule, active = well fitted inhibition curve with a large enough effect; inconclusive = small, poorly fitted or top-dose-only effect; inactive = flat fitted curve, though single readings scatter.
Potency is the fitted concentration of half-maximal effect.

The test system of one assay is PC26. Nature of the assay: qHTS profiling for inhibitors of Plasmodium falciparum proliferation (AID 504749).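 For activity, negative = inhibition: 0% = DMSO vehicle and full inhibition = artemisinin control.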 Note: nearly all actives have a fitted effect of over 60% in size. Conditions: P. falciparum in erythrocytes, SYBR Green DNA, 72 h; series mostly up to 28.7 µM; activity, negative = inhibition: at the top concentration. Put shortly:
(§1)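 In a 72 h erythrocytic culture (37 C, humidified, 5% CO2) at 2.5% hematocrit and 0.3% starting parasitemia, compounds were tested; SYBR Green I in detergent lysis buffer stained parasite DNA overnight.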
Regarding `CC1CCC(C(C)C)C(OC(=O)c2ccccc2N)C1` (stereo not drawn), the “activity, negative = inhibition” value is -16.5%.
Still for that read-out and setting: the result for `C[N+]1(C)CCCCC1COC(=O)C(O)(c1ccccc1)c1ccccc1` (stereo not drawn) reads 6.11%.
On to `CCC1(c2ccccc2)C(=O)NC(=O)N(C(=O)c2ccccc2)C1=O` (stereo not drawn), for which the “activity, negative = inhibition” value is -22.5%.
The same measure, in the same setting: the result for `O=[N+]([O-])C(Br)(CO)CO` reads 4.46%.
The same measure, in the same setting: the result for `COc1ccc2c3c1O[C@H]1C(=O)CC[C@H]4[C@@H](C2)N(C)CC[C@]314` reads -1.97%; that for `O=C1C2CC=CCC2C(=O)N1SC(Cl)(Cl)Cl` (stereo not drawn), -1.6%.
Take `C[CH2][Hg][S]c1ccccc1C(=O)O`: the Potency was 3.79 µM (active).

Another assay relates to PC49. Described as above. The settings on record: P. falciparum in erythrocytes, SYBR Green DNA, 72 h; series mostly up to 28.7 µM; activity, negative = inhibition: at the top concentration. Put shortly:
as §1
For `CC1CCC(C(C)C)C(OC(=O)c2ccccc2N)C1` (stereo not drawn), the “activity, negative = inhibition” value is 0.254%.
The same measure, in the same setting: the result for `C[N+]1(C)CCCCC1COC(=O)C(O)(c1ccccc1)c1ccccc1` (stereo not drawn) reads 4.24%.
The same measure, in the same setting: the result for `CCC1(c2ccccc2)C(=O)NC(=O)N(C(=O)c2ccccc2)C1=O` (stereo not drawn) reads -12%; that for `O=[N+]([O-])C(Br)(CO)CO`, 8.9%; that for `COc1ccc2c3c1O[C@H]1C(=O)CC[C@H]4[C@@H](C2)N(C)CC[C@]314`, 6.41%.
Consider `O=C1C2CC=CCC2C(=O)N1SC(Cl)(Cl)Cl` (stereo not drawn), for which the “activity, negative = inhibition” value was 16%.
In the case of `C[CH2][Hg][S]c1ccccc1C(=O)O`, the Potency was 2.24 µM (active).

A further assay concerns SC27B. The assay is described as above. The settings on record: P. falciparum in erythrocytes, SYBR Green DNA, 72 h; series mostly up to 28.7 µM; activity, negative = inhibition: at the top concentration. Put shortly: as §1
Take `CC1CCC(C(C)C)C(OC(=O)c2ccccc2N)C1` (stereo not drawn): the “activity, negative = inhibition” value was -25.6%.
For `C[N+]1(C)CCCCC1COC(=O)C(O)(c1ccccc1)c1ccccc1` (stereo not drawn), the “activity, negative = inhibition” value is 1.71%.
Same read-out and setting: the result for `CCC1(c2ccccc2)C(=O)NC(=O)N(C(=O)c2ccccc2)C1=O` (stereo not drawn) reads -4.32%; that for `O=[N+]([O-])C(Br)(CO)CO`, 0.0995%.
As to `COc1ccc2c3c1O[C@H]1C(=O)CC[C@H]4[C@@H](C2)N(C)CC[C@]314`, the “activity, negative = inhibition” value was 1.6%.
The same measure, in the same setting: the result for `O=C1C2CC=CCC2C(=O)N1SC(Cl)(Cl)Cl` (stereo not drawn) reads 0.125%.
In the case of `C[CH2][Hg][S]c1ccccc1C(=O)O`, the Potency is 3.98 µM (active).

The next assay relates to TAB109. Described as above. Conditions: P. falciparum in erythrocytes, SYBR Green DNA, 72 h; series mostly up to 28.7 µM; activity, negative = inhibition: at the top concentration. Put shortly: as §1
As to `CC1CCC(C(C)C)C(OC(=O)c2ccccc2N)C1` (stereo not drawn), the “activity, negative = inhibition” value is -10.2%.
Regarding `C[N+]1(C)CCCCC1COC(=O)C(O)(c1ccccc1)c1ccccc1` (stereo not drawn), the “activity, negative = inhibition” value was -24.9%.
On the same count and under the same terms, the result for `CCC1(c2ccccc2)C(=O)NC(=O)N(C(=O)c2ccccc2)C1=O` (stereo not drawn) reads 1.61%; that for `O=[N+]([O-])C(Br)(CO)CO`, 4.64%.
As to `COc1ccc2c3c1O[C@H]1C(=O)CC[C@H]4[C@@H](C2)N(C)CC[C@]314`, the “activity, negative = inhibition” value is 9.91%.
Regarding `O=C1C2CC=CCC2C(=O)N1SC(Cl)(Cl)Cl` (stereo not drawn), the “activity, negative = inhibition” value is 3.56%.
In the case of `C[CH2][Hg][S]c1ccccc1C(=O)O`, the Potency was 2.51 µM (active).

The values are drawn from PubChem BioAssay (NCATS).
